Most compounds without a hit are left out; they make up all but 2.9% or so of the library.
ADAM17 inh: inhibits human ADAM17; P78536; recombinant ADAM17, EDANS/DABCYL FRET peptide cleavage; inhibition, % at 6.95 µM; 370,000 tested, 0.83% active; AID 720648;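 active = inhibition above the mean of compounds lying between control limits plus 3 SD, set per campaign, cut at about 8.5% in these data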
PLC-gamma1 inh: inhibitors of human phospholipase C gamma1 | 370,000 tested, 0.84% active | AID 720700 | purified PLC-gamma1, fluorogenic substrate, fluorescence | inhibition, % at 12.2 µM | P19174; in the data active = inhibition above about 9.5%
proKLK7 act: proKLK7 (human) activation, primary screen | P49862 | purified proKLK7, EDANS-DABCYL substrate fluorescence; 100% is mature enzyme control, 0% vehicle | activation, % at 7 µM | 370,000 tested, 0.9% active | AID 652039;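 active = activation above the mean of all tested compounds plus 3 SD, computed per campaign excluding outliers beyond control limits, cut at about 13% in these data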
PLCb3 inh: inhibitors of human phospholipase C beta3. Q01970. inhibition, % at 12.2 µM. AID 720704. Purified PLC-beta3, fluorogenic substrate, fluorescence. 370,000 tested, 0.18% active
Target sequence (Q01970 whole entry, looked up): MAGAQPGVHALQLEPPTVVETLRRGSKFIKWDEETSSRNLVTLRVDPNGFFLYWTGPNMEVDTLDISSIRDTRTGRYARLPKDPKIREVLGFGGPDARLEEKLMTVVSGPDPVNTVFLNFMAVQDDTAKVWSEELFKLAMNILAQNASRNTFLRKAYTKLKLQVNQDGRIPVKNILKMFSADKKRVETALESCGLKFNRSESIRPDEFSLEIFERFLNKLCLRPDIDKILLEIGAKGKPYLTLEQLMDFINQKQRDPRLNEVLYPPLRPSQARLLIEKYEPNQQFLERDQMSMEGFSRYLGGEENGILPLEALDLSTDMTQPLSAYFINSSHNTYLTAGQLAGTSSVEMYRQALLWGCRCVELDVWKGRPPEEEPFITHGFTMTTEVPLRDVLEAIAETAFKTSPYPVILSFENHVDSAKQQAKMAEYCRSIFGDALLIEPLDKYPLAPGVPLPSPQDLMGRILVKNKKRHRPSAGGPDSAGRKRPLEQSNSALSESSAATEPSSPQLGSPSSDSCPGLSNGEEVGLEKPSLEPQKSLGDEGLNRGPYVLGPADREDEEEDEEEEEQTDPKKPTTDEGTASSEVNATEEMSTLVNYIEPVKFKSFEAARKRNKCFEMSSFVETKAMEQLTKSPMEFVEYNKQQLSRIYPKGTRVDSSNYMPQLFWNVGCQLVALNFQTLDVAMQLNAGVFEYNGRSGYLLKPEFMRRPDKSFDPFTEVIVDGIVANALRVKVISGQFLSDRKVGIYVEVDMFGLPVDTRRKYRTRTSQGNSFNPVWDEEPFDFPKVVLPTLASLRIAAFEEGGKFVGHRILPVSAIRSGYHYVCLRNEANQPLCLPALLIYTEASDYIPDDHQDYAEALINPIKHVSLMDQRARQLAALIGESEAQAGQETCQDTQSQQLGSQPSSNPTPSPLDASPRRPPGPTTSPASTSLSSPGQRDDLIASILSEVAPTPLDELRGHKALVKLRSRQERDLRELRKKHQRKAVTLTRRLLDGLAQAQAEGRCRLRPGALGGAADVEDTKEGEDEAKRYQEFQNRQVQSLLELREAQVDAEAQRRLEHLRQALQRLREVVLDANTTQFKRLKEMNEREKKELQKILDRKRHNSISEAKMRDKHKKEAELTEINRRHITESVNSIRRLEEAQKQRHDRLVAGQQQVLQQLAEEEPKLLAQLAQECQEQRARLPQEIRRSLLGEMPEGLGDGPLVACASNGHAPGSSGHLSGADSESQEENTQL
ADAM10 inh: inhibitors of human ADAM10. O14672. recombinant ADAM10, EDANS/DABCYL FRET peptide cleavage, 3 h. inhibition, % at 7 µM. 370,000 tested, 0.62% active. AID 720582;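 active = inhibition above a per-campaign cutoff equal to the mean of compounds falling between control-based bounds plus 3 SD, cut at about 20% in these data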
PLCgamma1 ctr: inhibits human PLC-gamma1 in PLC-beta3 counter-screen. shares compounds with PLC-gamma1 inh. purified PLC-gamma1, fluorogenic substrate, fluorescence. inhibition, % at 12.3 µM. 3,300 tested, 3.1% active. AID 743258; in the data active = inhibition above about 9.5%
PLCbeta3 conf: human PLC-beta3 inhibition, confirmation | inhibition, % at 12.3 µM | 3,300 tested, 1% active | purified PLC-beta3, fluorogenic substrate fluorescence | shares compounds with PLC-gamma1 inh | AID 743261
Large screens that a line does not name were inactive (follow-up assays come after a bar, where shown). Cut-off read from the data, not from the text of the source, unless noted: active = inhibition above about 11%; inactive = the rest.

O=C(N/N=C\c1ccc(Cl)cc1)C1=NOC2COC3(CCN(c4ccc([N+](=O)[O-])cc4)CC3)OCC12 (stereo not drawn)	PLC-gamma1 inh 14, PLCb3 inh 13 | PLCgamma1 ctr inactive | PLCbeta3 conf inactive
COc1ccc(CNCCC(c2ccc(F)cc2)c2ccc(OC(C)C)cc2)cc1OC (stereo not drawn)	PLC-gamma1 inh 11 | PLCgamma1 ctr inactive | PLCbeta3 conf inactive
COC(=O)C1(C)CCc2cc(OC)ccc2C1=O (stereo not drawn)	none
C=CC[C@@H](CC(=O)NCCO)C(=O)N[C@@H](COC(=O)[C@@H](CC=C)CC(=O)OC(C)(C)C)Cc1ccccc1	PLC-gamma1 inh 10.0 | PLCgamma1 ctr inactive | PLCbeta3 conf inactive
O=S(=O)(NCc1cn(Cc2ccccc2)nn1)c1ccccc1Br	none
Cc1ccc(NC(=O)COC(=O)c2cc(-c3cccs3)nn2-c2ccccc2)cc1[N+](=O)[O-]	PLC-gamma1 inh 11 | PLCgamma1 ctr inactive | PLCbeta3 conf inactive
Cc1ccc(-n2nc3c(c2NC(=O)c2ccc4c(c2)OCO4)CS(=O)C3)cc1 (stereo not drawn)	PLC-gamma1 inh 11.2 | PLCgamma1 ctr inactive | PLCbeta3 conf inactive
COc1cc(OC)cc(C(=O)Nc2ccccc2-c2nnn(CC(=O)Nc3cc(C)on3)n2)c1	none
O=C(Nn1c(C2CCC2)nc2ccccc2c1=O)c1cccs1	PLCb3 inh 15 | PLCgamma1 ctr inactive | PLCbeta3 conf inactive
O=C1CC(c2ccccc2)Sc2ccccc2N1 (stereo not drawn)	PLC-gamma1 inh 10 | PLCgamma1 ctr inactive | PLCbeta3 conf inactive
CCCCCCOc1ccc(C(=O)O)cc1C#N	PLC-gamma1 inh 9.8 | PLCgamma1 ctr inactive | PLCbeta3 conf inactive
COc1cc2c3cc1Oc1cc(ccc1O)C[C@@H]1c4c(cc(OC)c(O)c4Oc4ccc(cc4)C[C@@H]3N(C)CC2)CC[N+]1(C)C	PLC-gamma1 inh 13 | PLCgamma1 ctr inactive | PLCbeta3 conf inactive
CN1CCN(c2ccc(CNC[C@H]3O[C@@H](n4cnc5c(=O)[nH]c(N)nc54)[C@H](O)[C@@H]3O)c(F)c2)CC1	PLC-gamma1 inh 9.8 | PLCgamma1 ctr inactive | PLCbeta3 conf inactive
Cc1ccc(S(=O)(=O)N2CCC(C(=O)NNC(=O)c3ccncc3)CC2)cc1	PLCb3 inh 12 | PLCgamma1 ctr inactive | PLCbeta3 conf inactive
O=C(c1nc2ccc(Cl)cn2c1CN1CCC[C@H]1CO)N1CCc2ccccc2C1	none
O=C(O)C1Nc2c(O)cccc2C2C=CCC12 (stereo not drawn)	PLC-gamma1 inh 18 | PLCgamma1 ctr inactive | PLCbeta3 conf inactive
CN(C)C(=O)CCc1nc(-c2ccc(C(C)(C)C)cc2)no1	PLC-gamma1 inh 12 | PLCgamma1 ctr inactive | PLCbeta3 conf inactive
CC(C)(C)c1ccc(/C=N/NC(=S)NC2CCCCC2)cc1	PLC-gamma1 inh 11 | PLCgamma1 ctr inactive | PLCbeta3 conf inactive
CCN1C(=O)C(CC(=O)Nc2ccc(F)cc2)N(Cc2cccs2)C1=S (stereo not drawn)	none
Cc1ccc(S(=O)(=O)c2c(C)cc(C)nc2Cl)c(C)c1	PLC-gamma1 inh 10.7 | PLCgamma1 ctr inactive | PLCbeta3 conf inactive
Cn1c(=O)c2c(nc(CN3CCN(CCO)CC3)n2Cc2ccccc2Cl)n(C)c1=O	PLC-gamma1 inh 12 | PLCgamma1 ctr inactive | PLCbeta3 conf inactive
COC(=O)c1cc(-c2ccc(C)cc2)c(=O)n2c1CCC2	none
O=C(Nc1ccc(F)cc1)Nc1nnc(COc2ccccc2F)s1	PLC-gamma1 inh 11 | PLCgamma1 ctr inactive | PLCbeta3 conf inactive
CC(C)(O)C1Cc2cc(/C=C/C(=O)O)c(O)cc2O1 (stereo not drawn)	none
Cc1ccc2c(c1)N(CCC(=O)NC1CC1)C(=O)C(C)O2 (stereo not drawn)	PLCb3 inh 11.5 | PLCgamma1 ctr inactive | PLCbeta3 conf inactive
O=C(COC(=O)c1ccc(Br)cc1)NCC1CCCO1 (stereo not drawn)	PLCb3 inh 11.6 | PLCgamma1 ctr inactive | PLCbeta3 conf inactive
CCOc1ccccc1NC(=O)Nc1ccncc1	PLC-gamma1 inh 9.8 | PLCgamma1 ctr inactive | PLCbeta3 conf inactive
COCCN=C1OC(=O)N2C(=O)C3=C4[C@@H](C[C@H]5C(=O)N(c6ccccc6)C(=O)[C@H]5[C@H]4[C@@]12Cc1ccccc1)[C@H]1C(=O)N(c2ccccc2)C(=O)[C@H]1[C@H]3C	none
N#Cc1nc(-c2ccccc2F)oc1NCc1cccc2c1OCO2	none
O=C(NCc1cccs1)c1cc2c(s1)CCCC2	PLC-gamma1 inh 11 | PLCgamma1 ctr inactive | PLCbeta3 conf inactive
CNCCC=C1c2ccccc2CCc2ccccc21	PLC-gamma1 inh 11.7 | PLCgamma1 ctr inactive | PLCbeta3 conf inactive
CCC1COCCS(=O)(=O)N1Cc1ccc(F)cc1 (stereo not drawn)	none
CCOc1ccc(C(=O)Nc2c3c(nn2-c2ccc(C)cc2)CS(=O)C3)cc1OCC (stereo not drawn)	none
O=C(CNC(=O)OCc1ccccc1)NC1CCCCCCC1	PLC-gamma1 inh 10.3 | PLCgamma1 ctr inactive | PLCbeta3 conf inactive
CCCC1/C(=N/O)CC(c2ccccc2)NC1c1ccccc1 (stereo not drawn)	PLC-gamma1 inh 10.4 | PLCgamma1 ctr inactive | PLCbeta3 conf inactive
COc1ccc(OCC(=O)OCC(=O)NC2CCCC2)cc1	none
COc1cccc(NC(=O)N(C)C[C@H]2Oc3ncc(Br)cc3C(=O)N([C@H](C)CO)C[C@H]2C)c1	none
CCCOc1ccc(NC(=O)CC2C(=O)N(c3ccc(OCC)cc3)C(=S)N2C2CC2)cc1 (stereo not drawn)	none
CCOC(=O)C1CCCN(S(=O)(=O)c2ccc3c4c(cccc24)C(=O)N3CC)C1 (stereo not drawn)	none
Cc1ccc(C(=O)Nc2cccc(NC(=O)c3ccc(C)cc3)n2)cc1	none
Cc1onc(-c2c(Cl)cccc2Cl)c1C(=O)ONC(=O)c1cc(C(F)(F)F)cc(C(F)(F)F)c1	PLC-gamma1 inh 10 | PLCgamma1 ctr inactive | PLCbeta3 conf inactive
CC1=C(C(=O)N2CCCCCC2)CC(CC(=O)NCCc2ccccn2)C(=O)N1CCCN1CCCC1=O (stereo not drawn)	none
CS(=O)(=O)N1CCN(C(=O)c2ccc(F)cc2)CC1	PLC-gamma1 inh 11.9 | PLCgamma1 ctr inactive | PLCbeta3 conf inactive
COc1ccc2ccccc2c1C1CC(=O)N2CN(C)CSC2=C1C#N (stereo not drawn)	PLC-gamma1 inh 11 | PLCgamma1 ctr inactive | PLCbeta3 conf inactive
OC(c1ccc(F)c(F)c1)c1ncc(-c2cccc(C(F)(F)F)c2)[nH]1 (stereo not drawn)	none
NC(=O)NCc1ccc(Cl)cc1	PLC-gamma1 inh 12 | PLCgamma1 ctr inactive | PLCbeta3 conf inactive
CCC(C(=O)N1CCN(S(=O)(=O)c2ccc(F)cc2)CC1)c1ccccc1 (stereo not drawn)	none
CCOC(=O)c1ccc(NC(=O)C2COc3ccccc3O2)cc1 (stereo not drawn)	none
CCCCCCc1c[nH]c2ccc(O)c(-c3ccccc3)c12	none
O=C(O)/C=C/C(=O)c1ccc2c(c1)CCc1ccccc1-2	none

Screening data deposited in PubChem by The Scripps Research Institute Molecular Screening Center.
